LmPK inh = inhibitors of Leishmania mexicana pyruvate kinase. Q27686. purified LmPK, Kinase-Glo ATP luminescence, 1 h. Potency, µM (doses to about 57.5 µM), inactives show at the highest dose activity change, negative = inhibition, most hits filed as inhibitors. 290,000 compounds, 0.37% hits. AID 1721
Target sequence (Q27686 whole entry, looked up): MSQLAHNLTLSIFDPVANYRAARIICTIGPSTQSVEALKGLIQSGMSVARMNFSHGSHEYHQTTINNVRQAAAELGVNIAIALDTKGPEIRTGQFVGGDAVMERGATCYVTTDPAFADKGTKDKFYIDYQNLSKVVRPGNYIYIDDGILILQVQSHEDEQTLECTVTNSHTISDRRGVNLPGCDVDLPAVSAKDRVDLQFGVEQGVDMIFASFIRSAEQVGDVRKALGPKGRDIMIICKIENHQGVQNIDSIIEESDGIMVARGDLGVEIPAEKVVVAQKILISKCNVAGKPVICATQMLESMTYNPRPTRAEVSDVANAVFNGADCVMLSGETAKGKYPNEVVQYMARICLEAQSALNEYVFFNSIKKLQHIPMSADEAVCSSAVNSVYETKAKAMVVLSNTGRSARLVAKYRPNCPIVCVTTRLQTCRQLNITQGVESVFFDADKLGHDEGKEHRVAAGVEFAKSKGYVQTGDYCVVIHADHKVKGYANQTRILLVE
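Purified LmPK (0.1 nM) converted ADP (0.1 mM) to ATP with PEP (0.5 mM) in imidazole buffer pH 7.2 with KCl and MgCl2, 1 h at room temperature. ATP was read by Kinase-Glo luminescence; data normalized to uninhibited and no-enzyme controls.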
AmpC inh detg = inhibitors of E. coli AmpC beta-lactamase with detergent; 370,000 compounds, 0.041% hits; AmpC hydrolysis of nitrocefin, absorbance 480 nm, 0.01% Triton; P00811; Potency, µM (titrated, usually from 114 µM), without a hit: at the top dose activity change, negative = inhibition, most hits filed as inhibitors;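 note: 0% = no-compound wells and -100% = no-enzyme wells; nearly all actives have a fitted effect of over 25% in size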
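20 mM phosphate pH 7.0 + 0.01% (detergent screen) or 0.0001% Triton X-100; 5.3 nM AmpC reagent; cpd preinc 15 min RT; nitrocefin (800 uM stock) to start; A480 q20 s × 4 min; Activity was normalised to no-enzyme and no-compound control wells.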
RE007 growth inh = less growth of the S. pombe RE007 Vpr strain; S. pombe RE007 Vpr strain, BacTiter-Glo ATP luminescence, 24 h; Potency, µM (doses to about 92.2 µM), inactives show at the top dose activity change, negative = less growth, most hits filed as inhibitors; 360,000 compounds, 0.21% hits; AID 651644; active = well fitted falling curve with a large enough effect; inconclusive = small, poorly fitted or top-dose-only effect; inactive = no such curve, though single readings can be large or run the other way; note: nearly all actives have a fitted effect of over 50% in size
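Fission yeast strain RE007, carrying one chromosomally integrated HIV-1 vpr copy, was seeded at OD 0.01 in PMG+AL medium with 23 nL pinned compound. After 24 h at 30 °C and 99% humidity, viability was read by BacTiter-Glo luminescence.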
AmpC no deterg = AmpC beta-lactamase inhibition without detergent | Potency, µM (doses to about 57.1 µM), inactives show at the highest dose activity change, negative = inhibition, usual class: inhibitors | AmpC nitrocefin hydrolysis, absorbance 480 nm, 0.0001% Triton | AID 485341 | P00811 | 330,000 compounds, 0.52% hits;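 note: plate controls were no compound for no effect and no enzyme for full effect; nearly all actives have a fitted effect of over 20% in size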
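AmpC (5.3 nM in the dispensed reagent) in 20 mM phosphate pH 7.0 with 0.01% (detergent screen) or 0.0001% Triton X-100 was preincubated with compounds for 15 min at room temperature. Nitrocefin was then added from an 800 uM solution, and hydrolysis was followed at 480 nm.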
Giardia FBPA inh-1 = Giardia lamblia aldolase inhibition | AID 2451 | purified Giardia FBPA | Potency, µM (top dose mostly 59.6 µM), without a hit: at the highest dose activity, negative = inhibition, usual class: inhibitors | A8B2U2 | 290,000 compounds, 0.71% hits; note: nearly all actives have a fitted effect of over 55% in size
Target sequence (A8B2U2 whole entry, looked up): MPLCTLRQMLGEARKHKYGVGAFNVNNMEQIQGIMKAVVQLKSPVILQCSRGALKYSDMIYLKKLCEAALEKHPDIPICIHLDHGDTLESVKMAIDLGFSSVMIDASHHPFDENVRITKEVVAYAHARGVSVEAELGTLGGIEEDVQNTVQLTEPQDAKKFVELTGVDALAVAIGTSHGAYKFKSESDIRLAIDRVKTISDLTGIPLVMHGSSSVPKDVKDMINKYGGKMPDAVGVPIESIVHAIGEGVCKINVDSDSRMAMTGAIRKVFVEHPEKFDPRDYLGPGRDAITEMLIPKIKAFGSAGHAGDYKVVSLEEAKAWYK
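Giardia FBPA (40 nM reagent) was preincubated 10 min at RT with compound (up to 57.5 uM final), then substrate plus GAPDH/TPI/NAD/arsenate coupling system with diaphorase/resazurin was added; resorufin fluorescence (525/598 nm) was read after 20 min.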
Tb PYK inh = inhibitors of Trypanosoma brucei pyruvate kinase. Potency, µM (doses to about 76.8 µM), inactives show at the top dose activity, negative = inhibition, hits mostly inhibitors. 410,000 compounds, 0.12% hits. Q57TT1. TbPYK enzyme, Kinase-Glo Plus ATP luminescence, 45 min; note: nearly all actives have a fitted effect of over 50% in size
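Activity of T. brucei pyruvate kinase was followed by Kinase-Glo Plus luminescence after the enzyme reacted 45 min at room temperature with 130 uM ADP (final) and substrate. Test compounds were added before ADP at multiple concentrations.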
Giardia growth = inhibitors of Giardia lamblia growth. shares compounds with Giardia FBPA inh-1. Giardia lamblia trophozoite growth inhibition. Potency, µM (highest dose often 57.5 µM), without a hit: top-dose activity change, negative = inhibition, hits mostly inhibitors. 1,500 compounds, 5% hits. AID 2785;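 note: trophozoites exposed to compound for 48 h at 37 °C; nearly all actives have a fitted effect of over 70% in size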
Mammalian tox = counter-screen for Giardia aldolase inhibitors: mammalian cell toxicity | Potency, µM (titrated, usually from 57.5 µM), for the others: at the highest dose viability change, negative = toxicity, usual class: inhibitors | mammalian cell viability counter-screen, qHTS | shares compounds with Giardia FBPA inh-1 | 1,500 compounds, 4% hits | AID 2786;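 note: Chinese hamster ovary cells used as mammalian cytotoxicity surrogate; viability measured as cellular ATP by luminescence; compound exposure lasted 48 h before reading; nearly all actives have a fitted effect of over 60% in size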
Giardia FBPA inh-2 = confirmation of Giardia fructose-bisphosphate aldolase inhibitors | purified Giardia aldolase enzyme activity, qHTS | Potency, µM (series often up to 57.5 µM), for inactives: at the top dose activity change, negative = inhibition, actives largely listed as inhibitors | 1,500 compounds, 5% hits | shares compounds with Giardia FBPA inh-1 | AID 2787; note: nearly all actives have a fitted effect of over 45% in size
Rabbit aldolase = rabbit FBP aldolase inhibition by Giardia aldolase hits; Potency, µM (series often up to 57.5 µM), for inactives: top-dose activity, negative = inhibition, actives largely listed as inhibitors; shares compounds with Giardia FBPA inh-1; AID 2794; 1,500 compounds, 4% hits; Rabbit muscle FBPA enzyme inhibition, selectivity counter-screen; note: nearly all actives have a fitted effect of over 60% in size
GAPDH coupling = GAPDH inhibition flagged for Giardia aldolase hits. shares compounds with Giardia FBPA inh-1. GAPDH coupling enzyme counterscreen, biochemical, qHTS. Potency, µM (titrated, usually from 57.5 µM), for the others: top-dose activity change, negative = inhibition, hits mostly inhibitors. 1,500 compounds, 6% hits; note: nearly all actives have a fitted effect of over 55% in size
An asterisk follows results filed as active; ? = inconclusive; / = no result given; ! = a repeat was not active; [ ] = dose if it differs, or a comment. Only some compounds are listed: those with a hit (about 1.4% of all), similar ones and a draw of the others. Unless noted, calls come from the whole dose curve; as a rule, active = well fitted curve in the direction sought with a large enough effect; inconclusive = small, poorly fitted or top-dose-only effect, or another doubt; inactive = no such curve, though single readings can be large; an effect the other way counts as inactive or inconclusive. Unless noted, % is set by controls: 0 for no effect and ±100 for the full control effect; potency is the fitted concentration of half-maximal effect.

SMILES	LmPK inh	AmpC inh detg	RE007 growth inh	AmpC no deterg	Giardia FBPA inh-1	Tb PYK inh	Giardia growth	Mammalian tox	Giardia FBPA inh-2	Rabbit aldolase	GAPDH coupling
CCCCCCn1ccc(=N)cc1	-2%	-3%	-24%	-3%	1%	5%	/	/	/	/	/
CCCCNCc1cc(Br)c(OCC(=O)N2CCOCC2)c(OC)c1	1%	-1%	4%	-15%	-3%	-28%	/	/	/	/	/
CCN1C(=O)/C(=C/C=C2/Sc3ccc4ccccc4c3N2CCO)SC1=S	-22%	-9%	-5%	-22%	-2%	?	/	/	/	/	/
CC(=O)c1ccc(NC(=S)NCCc2ccc(S(N)(=O)=O)cc2)cc1	-2%	1%	-9%	124%	0%	5%	/	/	/	/	/
Cc1nnc(NC(=O)CN2CCN(Cc3ccc(F)cc3Cl)CC2)s1	-4%	-11%	-6%	-8%	3.2µM*	2%	23%	-11%	6%	6%	17%
Fc1ccc(CN2CCN(C(c3ccccc3)c3ccccc3)CC2)cc1	-6%	?	-4%	-5%	25µM*	-4%	?	19%	-1%	12%	-5%
CC(C)(C)C1=CC(=Nc2ccccc2N)C=C(C(C)(C)C)C1=O	-4%	?	-4%	-10%	5%	-28%	/	/	/	/	/
Cc1ccc(C(=O)NCC(c2ccco2)S(=O)(=O)c2ccc(Cl)cc2)cc1C (stereo not drawn)	/	-1%	/	/	/	-7%	/	/	/	/	/
O=C(N/N=C/c1ccccn1)c1cc(C2CC2)nc2ccccc12	-1%	2%	14%	-16%	8%	-5%	/	/	/	/	/
COC(=O)c1cc(C)nc2c1C(=O)C(=O)C=C2N1CCOCC1	-10%	1%	-2%	-15%	0.25µM*	-12%	25µM*	20µM*	1.3µM*	1.4µM*	1.4µM*
Cc1[nH]n(-c2ccccc2)c(=S)c1C=Nc1ccc([N+](=O)[O-])cc1	-26%	-6%	39%	-16%	4.5µM*	2.8µM*	-1%[38.3 µM]	-8%	-23%	35µM*	?
COc1ccc(CN2CCN(C(C)C(=O)NC(C)c3ccc(F)cc3)CC2)cc1F (stereo not drawn)	-2%	-12%	1%	92%	-6%	0%	/	/	/	/	/
COc1ccc(OCC(=O)NNC(=O)c2ccccn2)cc1	1%	-5%	-1%	-5%	16µM*	1%	8%[10.4 µM]	8%	-1%	-5%	-4%
O=C(CN1CCN(Cc2ccc(F)cc2)CC1)Nc1nc2ccccc2s1	17%	-17%	-6%	72%	14µM*	0%	-29%	1%	10%	1%	14%
Cc1ccc(C(=S)N2CCN(Cc3ccccc3)CC2)s1	-2%	-14%	7%	-4%	18µM*	?	24%	-23%	?	?	?
Cc1ccc(-c2nc(CS(=O)CC(=O)N3CCN(c4ccc(Cl)cc4)CC3)c(C)o2)cc1 (stereo not drawn)	/	8%	/	/	/	0%	/	/	/	/	/
COc1ccc(Cl)cc1NC(=O)Cc1ccc(NC(=O)N2CCCCc3ccccc32)cc1	/	-1%	/	/	/	-5%	/	/	/	/	/
Nn1cnnc1N/N=C/c1ccc(Cl)cc1Cl	-4%	0%	-4%	4%	-30%	0%	-10%[38.3 µM]	?	5.8µM*	8.2µM*	9.2µM*
CCN(CC(=O)Nc1ccccc1OC)CC(=O)Nc1ccccc1-c1ccccc1	0%	-3%	-7%	86%	18µM*	16%	28%	-23%	4%	-3%	16%
CCOc1ccc(NC(=O)c2ccc3nc(Cc4ccccc4)oc3c2)cc1	/	6%	/	/	/	0%	/	/	/	/	/
COCCCOc1ccnc(CS(=O)c2nc3ccccc3[nH]2)c1C (stereo not drawn)	-10%	?	-11%[18.4 µM]	15%	2µM*!	-18%	?	-22%	-15%	-10%	-5%
c1ccc2sc(-c3ccncc3)nc2c1	?	7%	2%	-9%	7%	-17%	/	/	/	/	/
CNC(C)Cc1ccccc1Sc1ccc(O)cc1 (stereo not drawn)	-4%	?	-12%	-18%	1%	-3%	/	/	/	/	/
COc1ccc2nc(S(=O)Cc3ncc(C)c(OC)c3C)[nH]c2c1 (stereo not drawn)	5%	-13%	-1%	-7%	16µM*!	-19%	?	-20%	-17%	-10%	-9%
Nc1c(-c2nc(-c3ccccc3)cs2)c2ccccn2c1C(=O)c1ccc2c(c1)OCO2	/	3%	/	/	/	1%	/	/	/	/	/
SMILES	LmPK inh	AmpC inh detg	RE007 growth inh	AmpC no deterg	Giardia FBPA inh-1	Tb PYK inh	Giardia growth	Mammalian tox	Giardia FBPA inh-2	Rabbit aldolase	GAPDH coupling
CCN(Cc1nc2ccccc2c(=O)[nH]1)Cc1nc2ccsc2c(=O)[nH]1	9%	-5%	-8%	-18%	0.79µM*	1%	8%[38.3 µM]	-27%	-13%	-22%	?
NNC(=S)NCc1ccco1	2%	0%	-10%	-42%	18µM*	-21%	-5%[10.4 µM]	0%	2%	13%	4%
NCCCC(N)C(=O)O (stereo not drawn)	/	/	/	/	/	-6%	/	/	/	/	/
Cc1nn(-c2ccccc2)c2c1N(CC(=O)N1CCN(c3ccc(F)cc3)CC1)C(=O)CS2	/	12%	/	/	/	0%	/	/	/	/	/
C/C(=N/Nc1nc(C)c(C)s1)c1cccc([N+](=O)[O-])c1	-4%	?	1%	-15%	32µM*	-16%	4%[10.4 µM]	-11%	-4%	6%	-11%
Cc1ccc(Nc2nc(C(N)=O)c(NC(=O)c3ccccc3Br)s2)cc1	/	3%	/	/	/	-4%	/	/	/	/	/
CC(C)C(=O)Nc1sc2c(c1C(N)=O)CCN(Cc1ccccc1)C2	2%	-7%	4%	0%	28µM*	2%	3%[10.4 µM]	-11%	1%	3%	-18%
